Test results: PubChem BioAssay AID1851 (National Center for Advancing Translational Sciences (NCATS), 2009)
Out of some 16,000 compounds screened, about 5,100 (32%) were called active. Not shown: some 25% with an inconclusive outcome. This is one part of the list. A structure can be active in one record and inactive in another. Values without a mark were called inactive. Calls follow the shape of the dose curve; as a rule, active = well fitted curve in the direction sought with a large enough effect; inconclusive = small, poorly fitted or top-dose-only effect, or effect the other way; inactive = no such curve, though single readings can be large or run the other way.
% is scaled to controls: 0 for no effect and ±100 for the full control effect.

Each compound was assayed against Cytochrome P450 3A4 (Homo sapiens) (UniProt P08684) (assay: Cytochrome panel assay with activity outcomes). Conditions: recombinant CYP, pro-luciferin dealkylation, luminescence, p450-cyp3a4; series mostly up to 57.1 µM; activity, negative = inhibition: at the top concentration.
Cytochrome P450 3A4 (Homo sapiens), sequence (P08684 whole entry, looked up): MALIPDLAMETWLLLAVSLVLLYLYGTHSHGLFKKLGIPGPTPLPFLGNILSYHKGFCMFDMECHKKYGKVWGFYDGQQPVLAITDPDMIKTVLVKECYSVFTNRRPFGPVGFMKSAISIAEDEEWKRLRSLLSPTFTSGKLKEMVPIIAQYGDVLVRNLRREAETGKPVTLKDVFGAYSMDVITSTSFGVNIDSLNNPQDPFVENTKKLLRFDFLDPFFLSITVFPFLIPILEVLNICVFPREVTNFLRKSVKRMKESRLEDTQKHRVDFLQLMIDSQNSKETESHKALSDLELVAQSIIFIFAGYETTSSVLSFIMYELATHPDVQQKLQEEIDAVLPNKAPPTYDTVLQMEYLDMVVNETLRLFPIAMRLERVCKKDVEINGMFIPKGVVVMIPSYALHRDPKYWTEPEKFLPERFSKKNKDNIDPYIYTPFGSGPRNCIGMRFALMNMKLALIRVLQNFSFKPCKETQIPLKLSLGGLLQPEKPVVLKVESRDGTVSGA
With CC(C)OC(=O)C(CC(=O)O)N1CCOCC1 (configuration not stated) the “activity, negative = inhibition” value was 0.0868%. CN(Cc1ccco1)c1cc(-c2cccc(C#N)c2)ncn1 was tested, and the “activity, negative = inhibition” value was -4.27%. CCC1(O)c2ccccc2-c2ncccc21 (configuration not stated) was tested, and the “activity, negative = inhibition” value was -21%. In the case of COC(=O)[C@H](CCSC)NC(=O)C/C=C\[C@@H](C)[C@@H](CO)OC, the activity, negative = inhibition is reported as -14.3% [at 11.4 µM]. With CCc1ccccc1NC(=O)c1ccc(-n2c(C)ccc2C)cc1 the AC50 was 17.8 µM (active). In the case of COc1ccc(C[C@@H]2C(=O)N[C@H](C)C(=O)N(C)[C@@H]3Cc4ccc(cc4)Oc4cc(ccc4O)C[C@H](C(=O)N[C@@H](C)C(=O)N[C@H](C)C(=O)N2C)N(C)C3=O)cc1, the AC50 is reported as 3.98 µM (active). In the case of O=C(O)[C@H]1[C@H](C(=O)O)[C@H](C(=O)O)C[C@@H]1C(=O)O, the activity, negative = inhibition is reported as -3.42% [at 11.4 µM]. In the case of O=C1C2C3C=CC(C2C(=O)N1CN1CCOCC1)C1C2C(=O)N(CN4CCOCC4)C(=O)C2C31 (configuration not stated), the activity, negative = inhibition is reported as -1.18% [at 11.4 µM]. For COc1ccc2c(c1OC)C(=O)N(C(C)C(=O)O)C2=O (configuration not stated), the “activity, negative = inhibition” value was 4.09%. In the case of CCNc1ncc2nc(-c3ccccc3)c(=O)n(C3CC3)c2n1, the “activity, negative = inhibition” value is reported as -27.1%. With CC1CCC(C(C)C)C(OCC(O)CN2CCN(Cc3ccccc3)CC2)C1 (configuration not stated) the “activity, negative = inhibition” value was -17.1%. Work on C/C=C\C1=C(CO)C(=O)C2O[C@]2(CC=C(C)C)C1=O (some centres not stated) yielded an activity, negative = inhibition of -13.4% [at 11.4 µM]. For COCCn1c(=O)c(-c2cn(C)c3ccccc23)nc2cnc(Oc3ccccc3)nc21, the AC50 was 3.16 µM (active). With CNC(=S)NNC(=O)COc1ccccc1C the “activity, negative = inhibition” value was -15%. COc1ccc2c(c1)-c1ccccc1S(=O)(=O)N2C was tested, and the “activity, negative = inhibition” value was -20.4%. For Clc1ccccc1-c1nccc(NCCN2CCOCC2)n1, the AC50 was 15.8 µM (active). In the case of N#CCCn1c(=O)c(CCc2ccccc2)nc2cnc(Oc3ccccc3)nc21, the AC50 is reported as 2.51 µM (active). Work on O=C(CCNC(=O)Cn1cnc2ccccc2c1=O)NCC1COc2ccccc2O1 (configuration not stated) yielded an activity, negative = inhibition of 5.27% [at 2.29 µM]. For COCCN1C(=O)c2ccccc2C(C(=O)Nc2ccc3c(c2)OCCO3)C1c1ccc(F)cc1 (configuration not stated), the activity, negative = inhibition was -22.8% [at 2.29 µM]. With COc1ncc2nc(-c3cccs3)c(=O)n(CCC#N)c2n1 the AC50 was 10 µM (active). COc1ccc(C(=O)NC2CCN(C(=S)Nc3cccc(C)c3)CC2)cc1 was tested, and the AC50 was 15.8 µM (active). CCOc1ccc(C(=O)CCC(=O)O)cc1 was tested, and the “activity, negative = inhibition” value was 4.1%. In the case of CCn1c(SCC(=O)NC2CCCc3ccccc32)nnc1-c1cccs1 (configuration not stated), the AC50 is reported as 2.82 µM (active). CCCC[C@H]1C[C@@H]1[C@@H]1N(P(=O)(c2ccccc2)c2ccccc2)[C@](CO)(c2ccccc2)CC12CC2 was tested, and the AC50 was 2 µM (active). In the case of c1csc(CNc2nc(-c3ccoc3)nc3ccccc23)c1, the AC50 is reported as 7.94 µM (active). In the case of O=C1COc2ccc(OCc3ccc(F)cc3)cc21, the “activity, negative = inhibition” value is reported as 3%. With CNc1nc(-c2cccc(C#N)c2)nc2ccccc12 the AC50 was 10 µM (active). With NC(CSS(=O)(=O)O)=N[C@@H]1C[C@H]2CC[C@@H]1C2 the activity, negative = inhibition was -19.6% [at 11.4 µM]. Compound COc1cc2c(cc1OC)-c1cc3ccc(OC)c(OC)c3c[n+]1CC2 has an activity, negative = inhibition of -16.2% [at 25.6 µM]. Cc1ccc(S(=O)(=O)N[C@H]2COC(=O)[C@@H](Cc3ccccc3)NC(=O)[C@@H](C)COC(=O)C/C=C\[C@@H]2C)cc1 was tested, and the AC50 was 3.98 µM (active) and the activity, negative = inhibition was -7.89% [at 11.4 µM]. CCOC(=O)N/N=C1/C[C@@H](O)[C@@H](O)[C@@H]2[C@@H]3C(=O)N(C4CCCCC4)C(=O)[C@H]3CC[C@@H]12 gave an activity, negative = inhibition of -20.8% [at 11.4 µM]. For CC(=O)Nc1ccc(NC(=O)CSc2nnc(-c3ccccc3)n2Cc2ccc3c(c2)OCO3)cc1, the AC50 was 3.55 µM (active). COc1ccccc1N1CCN(CCN(C(=O)C2CCCCC2)c2ccccn2)CC1 was tested, and the AC50 was 3.98 µM (active). In the case of Fc1ccc(CN(C2=NCCN2)c2c(Cl)cccc2Cl)cc1, the “activity, negative = inhibition” value is reported as -26.2%. O=C1C=CC(=Nc2cccc3c(N=C4C=CC(=O)O4)cccc23)O1 showed an activity, negative = inhibition of -24.5% [at 11.4 µM]. For Cc1noc(C)c1-c1nc(NC2CCNCC2)c2ccccc2n1, the “activity, negative = inhibition” value was -11.4%. O=C(CSc1nc2ccccc2s1)c1sc2sc3ccccc3[n+]2c1O gave an activity, negative = inhibition of -12.2% [at 11.4 µM]. COc1ccc(/C=N/n2cnc3c([nH]c4ccc(Br)cc43)c2=O)cc1CN1CCOCC1 was tested, and the AC50 was 5.01 µM (active). With COc1cccc(-c2cc(C(=O)N/N=C/c3ccc(OC)c(COC(C)=O)c3)c3ccccc3n2)c1 the AC50 was 1.78 µM (active). In the case of CNC(=O)COC(=O)c1cc2c(C)nn(-c3ccc(F)cc3)c2s1, the “activity, negative = inhibition” value is reported as -30%. In the case of COc1ccc(-n2ccnc2SCC(=O)Nc2ccccc2)cc1, the AC50 is reported as 11.2 µM (active). In the case of N#Cc1nc(-c2cccs2)oc1NCc1ccccc1, the AC50 is reported as 12.6 µM (active). CSc1nnc(-c2sc(-c3ccccc3)nc2C)n1C was tested, and the “activity, negative = inhibition” value was 10.5%. With CC1(C)CCC(NC(=O)[C@H](N)CCC(=O)O)CC1 the “activity, negative = inhibition” value was -1.71%. CC(C)(C)NC(=O)CSc1nnc(Cc2ccc3c(c2)OCO3)n1C1CCCCC1 was tested, and the AC50 was 0.447 µM (active). In the case of O=C1COC(c2ccccc2O)=NN1CCCN1CCCC1, the “activity, negative = inhibition” value is reported as -10.8% [at 11.4 µM]. In the case of O=C(N[C@@H](c1ccccc1)[C@@H]1C[C@H]1C(=O)NCc1ccccn1)OCc1ccccc1, the AC50 is reported as 6.31 µM (active). In the case of C(=N/Nc1nnc2c(n1)[nH]c1ccccc12)/c1cccnc1, the AC50 is reported as 3.98 µM (active). COc1ccccc1CNc1ncncc1-c1cccc(NS(C)(=O)=O)c1 was tested, and the AC50 was 0.251 µM (active). Cc1ccc(S(=O)(=O)N[C@H]2COC(=O)CC=C[C@@H](C)[C@H]3C=C[C@H](O)[C@@H](COC(=O)CC=C[C@H]2C)O3)cc1 was tested, and the AC50 was 3.16 µM (active) and the activity, negative = inhibition was -9.33% [at 11.4 µM].
